# High-throughput results: PubChem BioAssay, The Scripps Research Institute Molecular Screening Center
# DAX1 inh-1: NR0B1 (DAX1) inhibition. 340,000 compounds, 0.99% hits. HEK293 Gal4-DAX1 luciferase reporter, luminescence. inhibition, % at 6.75 µM. P51843;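 active means inhibition above the mean over all tested compounds plus 3 SD, cut at about 4.2% in these data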;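 further: inhibition shows as a rise in luminescence from relieved DAX1 repression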
# Target sequence (P51843 207-470 limits assumed): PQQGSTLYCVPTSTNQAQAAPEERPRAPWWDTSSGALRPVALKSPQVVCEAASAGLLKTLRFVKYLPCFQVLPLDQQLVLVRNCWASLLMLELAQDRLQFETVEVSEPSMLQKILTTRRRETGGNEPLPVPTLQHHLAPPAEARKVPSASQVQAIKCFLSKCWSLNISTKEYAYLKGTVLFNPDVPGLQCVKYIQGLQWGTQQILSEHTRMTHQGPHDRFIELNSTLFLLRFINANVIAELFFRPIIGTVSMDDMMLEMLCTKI
# DAX1 inh-2: DAX1 (NR0B1) inhibition, primary screen. HEK293T StAR-luciferase reporter, SF-1/DAX-1 repression relief. inhibition, % at 6.8 µM. 370,000 compounds, 1.1% hits. AID 652010;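 active means inhibition above the mean over all tested compounds plus 3 SD, cut at about 3.6% in these data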;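 further: higher inhibition means more luminescence from relief of DAX-1 repression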
# hcDAF-12 act: activators of H. contortus DAF-12 nuclear receptor. HEK293 hcDAF-12 lit1-tk-luc reporter, luminescence; 0% DMSO, 100% Δ7-dafachronic acid. activation, % at 6.8 µM. 370,000 compounds, 1.4% hits;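 active means activation above the mean of all tested compounds plus 3 SD, cut at about 5.5% in these data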
# hgDAF12 agonist: agonists of H. glycines DAF-12 nuclear receptor; AID 687014; 370,000 compounds, 1.8% hits; activation, % at 6.8 µM; HEK293 GAL4-hgDAF12 UAS-luciferase reporter, agonist luminescence; normalized to butyrate control;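 active means activation above a cutoff set at the mean of all screened compounds plus 3 SD, cut at about 10% in these data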
# ssDAF-12 act: activators of S. stercoralis DAF-12 nuclear receptor. 370,000 compounds, 1% hits. activation, % at 6.8 µM. HEK293 ssDAF-12/GRIP1 lit1-tk-luc reporter, luminescence; % of 3 µM dafachronic acid response. AID 652126;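 active means activation above the mean over all tested compounds plus 3 SD, cut at about 0.9% in these data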
# Numbers stand for hits; . = inactive; / = no result given. The list is not random: actives were taken first. Their share in the collection is about 4.1%.
SMILES,DAX1 inh-1,DAX1 inh-2,hcDAF-12 act,hgDAF12 agonist,ssDAF-12 act
Fc1ccccc1/C=N/Nc1ncnc2nc[nH]c12,.,3.8,.,.,.
O=c1cc(-c2ccccc2)nc(/C=C/c2ccccc2)[nH]1,5.6,.,.,.,.
COc1ccc(-c2cc3ccccc3[nH]2)cc1,.,.,5.6,.,.
COc1ccc(C(=O)CSc2ccc(-c3ccccc3)nn2)cc1,4.6,.,.,.,.
O=c1[nH]ncc(N/N=C\c2ccncc2)c1Cl,.,.,.,.,.
COc1ccc(CCNC(=O)c2ccc(Cl)c(S(=O)(=O)N3CCCC3)c2)cc1,.,.,.,.,.
CC(C)NC(=O)c1cc2ccccc2o1,5.1,.,.,.,.
CCOc1ncccc1C(=O)OCC(=O)c1ccccc1Br,.,.,.,.,1.2
O=C(N/N=C/c1c[nH]c2ccc(Br)cc12)c1ccccn1,.,.,.,16,.
O=C(NC(=S)Nc1ccccc1N1CCCC1)c1cccs1,.,.,5.7,.,.
COc1ccc(-n2cc(CNCCCn3ccnc3)c(-c3cccc(F)c3)n2)cc1,5.4,.,.,.,.
O=C1NC[C@H](CCCCN2CCN(CC3CCCCC3)C(=O)C2=O)N(CCC2CCCCC2)C1=O,/,.,.,.,.
COC(=O)c1sccc1NC(=O)c1csc(C)c1,.,.,.,.,1.0
Cc1ccc(NC(=O)c2ccc(OCC3CCCO3)cc2)c(C)c1 (centres undefined),.,.,.,.,.
CCOc1ccc(C2CC(c3ccc(CC)cc3)Nc3nc(N)nn32)cc1 (centres undefined),4.3,.,.,.,.
COC(=O)c1cc(C(C)=O)c(C)[nH]c1=O,5.9,.,.,.,.
Clc1cccc(Cl)c1/C=C/c1nc2ccccc2[nH]1,.,/,/,/,/
CCCN(CC(=O)Nc1ccccc1C)C(=O)c1ccc(Cl)c(S(=O)(=O)N2CCCC2)c1,5.3,.,.,.,.
COc1ccc(S(=O)(=O)Cc2ccc(C(=O)NCCCN3CCc4ccccc4C3)o2)cc1,.,.,5.8,.,3.5
CCc1ccc(S(=O)(=O)NCCc2cn3cccc(C)c3n2)s1,.,.,.,.,2.2
CCOC(=O)CC[C@@H]1CC[C@]2(CCCN(C(=O)c3ccno3)C2)O1,/,.,.,.,.
CN(C)CCCN(C(=O)c1cc(Cl)sc1Cl)c1nc2cc3c(cc2s1)OCO3,.,4.1,.,.,.
CCOC(=O)C1(Cc2cccc(OC)c2)CCCN(C(=O)c2ccc(OC)o2)C1 (centres undefined),.,4.3,.,.,.
O=C1NC(c2ccccc2Cl)Nc2ccccc21 (centres undefined),.,.,.,.,.
CC(C)(C)Cc1nnc(NC(=O)CCC2CCCCC2)s1,.,/,/,/,/
SMILES,DAX1 inh-1,DAX1 inh-2,hcDAF-12 act,hgDAF12 agonist,ssDAF-12 act
COc1cc(C(=O)NNC(=O)C2CCC2)cc(OC)c1OC,.,.,.,.,.
CCCN(C)C1CN(Cc2cn(Cc3ccc(OC)cc3)nn2)S(=O)(=O)C1 (centres undefined),/,.,.,.,.
COc1ccc(CNC(=O)CCNS(=O)(=O)c2ccc(Cl)cc2)cc1,.,.,.,.,.
COc1ccc(N2CCN(CCCNC(=O)c3ccc(CS(=O)(=O)c4ccc(OC)cc4)o3)CC2)cc1,.,.,.,.,.
COc1ccc(CN(CCN2CCOCC2)C(=O)c2cc(Cl)ccc2F)cc1OC,/,.,.,.,.
CC1(C)Cc2c(sc3nc(C4CC4)n(N)c(=O)c23)CO1,7.6,.,.,.,.
Cc1nnc(NC(=O)CSc2ccc(-c3ccc(Cl)cc3)nn2)s1,.,.,.,.,.
O=C(NCCc1c[nH]c2ccccc12)C(=O)NCC1OCCCN1S(=O)(=O)c1ccc(F)cc1 (centres undefined),.,.,.,.,.
Cc1ccc(NC(=O)CN2CCC(NC(=O)Cc3ccccc3)CC2)c(C)c1,.,.,.,.,1.2
CCCC#Cc1cnc2c(c1)C(=O)N([C@H](C)CO)C[C@@H](C)[C@H](CN(C)S(=O)(=O)c1cccc(OC)c1)O2,.,.,.,.,.
C(=NN1CCCCCC1)c1ccc2c(c1)OCO2,4.3,.,.,.,.
O=C(OCc1nc(-c2ccccc2Cl)no1)c1ccco1,.,.,.,.,.
CCN(CC)c1ccc(NC(=S)Nc2ccc(F)cc2)cc1,.,.,.,12,.
CCOC(=O)C1CCCN(C(=O)c2cc3cc4ccc(OC)cc4nc3o2)C1 (centres undefined),.,/,/,/,/
Cc1nc(NC(=O)c2cnccn2)ccc1Br,4.2,.,.,10.6,.
Cc1ccc(/C=C/C(=O)Nc2cccnc2)o1,.,.,.,.,1.0
CCOc1ccccc1N(CC(=O)Nc1ccccc1F)S(=O)(=O)c1ccccc1,.,.,.,10,.
O=Cc1ccccc1OCc1ccc2c(c1)OCO2,4.5,.,.,.,.
C[C@H]1[C@@H](OC(=O)NC2CCC2)CC[C@@]23CCCN2C(=O)CCC[C@@H]13,/,/,.,.,.
Cc1ccc(C(=O)OCC(=O)c2c[nH]c3ccccc23)cc1,.,.,6.5,.,1.9
Cc1ccc(CCNC(=O)C2CCN(S(=O)(=O)N3CCC4(CC3)OCCO4)CC2)cc1,.,.,6.0,.,.
O=C(/C=C/Nc1ccccc1O)c1ccco1,.,.,.,.,.
Cc1ccc(-n2c(SCC(=O)Nc3cccc4ccccc34)nnc2-c2ccccc2)cc1,/,.,.,.,.
CCc1ccc(NC(=S)N2CCCCCCC2)cc1,.,.,.,11,.
C[C@H](c1ccccc1)N1C[C@@H](COCc2ccccc2)Oc2cccc(N3CCCC3)c2S1(=O)=O,/,.,.,.,.
SMILES,DAX1 inh-1,DAX1 inh-2,hcDAF-12 act,hgDAF12 agonist,ssDAF-12 act
O=C(CSC1=NS(=O)(=O)c2cc(F)ccc2N1)NCc1ccc(F)cc1,.,.,.,.,.
O=C(COc1ccccc1)OCC(=O)c1c[nH]c2ccccc12,.,.,.,.,.
Cc1nc(/C(N)=N/OC(=O)c2c(-c3ccccc3Cl)noc2C)cs1,5.9,.,.,.,.
CC(C)CCSc1nc2ccccc2[nH]1,.,.,.,13,.
COC(=O)[C@]12C[C@H](CC(=O)NCc3ccc(OC)c(OC)c3)C(=O)N(Cc3cccc4ccccc34)C1=C[C@H](C(C)C)O[C@@H]2C1CC1,/,.,.,.,.
CCOC(=O)C(=O)N(CC)C1CCS(=O)(=O)C1 (centres undefined),.,.,.,.,1.2
O=C(C(=O)N1CCN(S(=O)(=O)c2ccc(OC(F)(F)F)cc2)CC1)c1cccc(C(F)(F)F)c1,/,.,.,.,.
CC(Cc1ccccc1)NC(=O)/C=C/c1ccc([N+](=O)[O-])cc1 (centres undefined),.,.,.,.,.
Cc1ccc(-c2cc(NC(=O)Cc3c[nH]c4ccccc34)ccc2N(C)c2cccnc2)cc1,/,.,.,.,.
COC(=O)C1(C(=O)OC)C[C@H](c2cccs2)N(Cc2ccccc2OC)[C@@H]1c1ccc(F)cc1,/,.,.,.,.
